From the supplement of paper PMC12494721
Counter-ions that a name gives are not always drawn.

Experiments:
Conditions in all cases: 20 µM; incubation time: 27 h, anaerobic, 37 °C;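 for the amine columns active = adjusted P below 0.05 in both replicates with a change the same way and a mean fold change under 0.8 or over 1.25; inactive = the rest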
[1] = system: Clostridium sporogenes DSM 1664; test: growth (OD595) fold change vs plate DMSO controls (fold change (ratio)); higher = more growth
In short: (§1)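 To obtain OD, 595 nm absorbance readings were blank-subtracted, corrected for compound background using 20 µM compound solutions in water, and multiplied by a calibration factor of 5. They came from 96-well mGAM cultures grown anaerobically for 27 h at 37 °C and shaken before reading. Growth is the fold change relative to the median of plate DMSO controls. Two biological replicates were averaged, and fold changes above 1.5 were set to NA.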

[2] = system: Escherichia coli IAI1; test: as above
In short: as §1

[3] = system: Klebsiella aerogenes DSM 30053; test: as above
In short: as §1

[4] = system: Ruminococcus gnavus DSM 108212; test: as above
In short: as §1

[5] = system: Klebsiella aerogenes DSM 30053; test: fold change of Histamine concentration vs plate DMSO controls (fold change (ratio)); higher = more amine produced, active = hit call of the paper (significant change in both replicates, either direction)
In short: (§2)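 Using LC–triple-quadrupole MS with dynamic MRM, amines were quantified against external calibration curves and corrected for drift within each batch. Samples were whole anaerobic mGAM cultures of four gut strains, grown 27 h at 37 °C from OD 0.1 before 1:1 dilution, extracted with cold acetonitrile/methanol containing 0.1% formic acid and centrifuged. Compounds were present at 20 µM final (sweeteners at 50 µM final). The numbers are fold changes versus plate DMSO controls, each the mean of 2 biological replicates.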

[6] = system: Clostridium sporogenes DSM 1664; test: fold change of Tryptamine concentration vs plate DMSO controls (fold change (ratio)); higher = more amine produced, active = hit call of the paper (significant change in both replicates, either direction)
In short: as §2

[7] = system: Ruminococcus gnavus DSM 108212; test: as above
In short: as §2

[8] = system: Escherichia coli IAI1; test: fold change of Putrescine concentration vs plate DMSO controls (fold change (ratio)); higher = more amine produced, active = hit call of the paper (significant change in both replicates, either direction)
In short: as §2

[9] = system: Klebsiella aerogenes DSM 30053; test: as above
In short: as §2

[10] = system: Escherichia coli IAI1; test: fold change of Cadaverine concentration vs plate DMSO controls (fold change (ratio)); higher = more amine produced, active = hit call of the paper (significant change in both replicates, either direction)
In short: as §2

[11] = system: Klebsiella aerogenes DSM 30053; test: as above
In short: as §2

[12] = system: Ruminococcus gnavus DSM 108212; test: fold change of 2-Phenylethylamine concentration vs plate DMSO controls (fold change (ratio)); higher = more amine produced, active = hit call of the paper (significant change in both replicates, either direction)
In short: as §2

Structure (SMILES)	growth [1]	growth [2]	growth [3]	growth [4]	fold change of Histamine concentration [5]	fold change of Tryptamine concentration [6]	fold change of Tryptamine concentration [7]	fold change of Putrescine concentration [8]	fold change of Putrescine concentration [9]	fold change of Cadaverine concentration [10]	fold change of Cadaverine concentration [11]	fold change of 2-Phenylethylamine concentration [12]
N#Cc1cc(Br)c(O)c(Br)c1	0.976	0.821	0.928	0.963	1.02 (inactive)	0.955 (inactive)	1.02 (inactive)	1.23 (inactive)	0.978 (inactive)	1.29 (active)	0.978 (inactive)	1.01 (inactive)
CCOCN(C(=O)CCl)c1c(C)cccc1CC	0.867	1.01	0.997	1.08	1.01 (inactive)	1.06 (inactive)	1.01 (inactive)	0.901 (inactive)	0.941 (inactive)	0.88 (inactive)	1 (inactive)	1.02 (inactive)
N[C@@H]1C[C@H]1c1ccccc1 [Tranylcypromine hydrochloride]	1.05	0.992	1.03	1.02	1.1 (inactive)	0.972 (inactive)	0.964 (inactive)	1.01 (inactive)	1.03 (inactive)	1.03 (inactive)	0.995 (inactive)	0.928 (inactive)
CC(C)CC(C)c1sccc1NC(=O)c1cn(C)nc1C(F)(F)F (centres undefined)	1.03	1.05	1.01	0.961	0.988 (inactive)	0.935 (inactive)	1.03 (inactive)	1.05 (inactive)	1.01 (inactive)	1 (inactive)	0.991 (inactive)	1.03 (inactive)
CNC(=O)c1cc(C#N)cc(C)c1NC(=O)c1cc(Br)nn1-c1ncccc1Cl	1.13	0.996	0.981	1.06	1 (inactive)	1.2 (inactive)	1.06 (inactive)	0.935 (inactive)	0.938 (inactive)	0.886 (inactive)	1.02 (inactive)	1.08 (inactive)
CC(C)(C)c1ccc(CSc2cnn(C(C)(C)C)c(=O)c2Cl)cc1	0.838	0.995	1.01	1.13	1 (inactive)	1.02 (inactive)	0.997 (inactive)	0.97 (inactive)	1.01 (inactive)	1.04 (inactive)	1 (inactive)	0.948 (inactive)
CCN(CC)N=O [NDEA (N-nitrosodiethylamine)]	1.13	1.04	1.09	1.04	0.928 (inactive)	1 (inactive)	1.01 (inactive)	1.01 (inactive)	0.999 (inactive)	1.03 (inactive)	1.01 (inactive)	1.01 (inactive)
